# Hits are enriched below; roughly 1.9% of the tested compounds scored in any of these assays.
# p53null 32C kill: p53 null cell cytotoxicity, permissive temperature; H1299-neo p53 null cells, ATP luminescence, 24 h, 32C; Potency, µM (doses to about 46.1 µM), hits mostly cytotoxic; actives 0.62% (n = 55,000); AID 903; also: nearly all actives have a fitted effect of over 55% in size
#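 Overnight 37C seeding (600 cells/well) of H1299-neo preceded a 24 hr, 32C exposure to compounds up to 46 uM. ATP levels, read by luminescence after 20 min at RT, indicated surviving cells.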
# p53null 39C kill: p53 null cell cytotoxicity, nonpermissive temperature | H1299 p53-null (neo) cells, 39C, ATPlite viability, 24 h | actives 0.97% (n = 55,000) | Potency, µM (doses to about 46.1 µM), most hits filed as cytotoxic | AID 904; also: nearly all actives have a fitted effect of over 50% in size
#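 Luminescent ATP signal reported cell survival after H1299 lines (neo, p53 null; or p53 A138V) received up to 46 uM compound and 24 hr incubation at 39C.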
# HTT prom inh: HTT promoter inhibition; HEK293 HTT promoter firefly luciferase reporter, 24 h; Potency, µM (series often up to 57.5 µM), hits mostly inhibitors; actives 0.93% (n = 48,000); also: nearly all actives have a fitted effect of over 50% in size
#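 HEK293 cells carrying firefly luciferase reporters were seeded at 2,500 per well in Opti-MEM and cultured for 24 h. They were then treated with compounds at up to 57.5 uM final for 24 h at 37 degrees C before Dual-Glo luminescence readout.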
# HTT-AS act: activators of huntingtin-antisense promoter activity; Potency, µM (series often up to 57.5 µM), actives largely listed as activators; actives 0.24% (n = 48,000); HEK293 HTT-AS promoter firefly luciferase reporter, 24 h; response scale: percent change from vehicle, -100% = no light; AID 1508624; also: nearly all actives have a fitted effect of over 55% in size
#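 HEK293 cells carrying firefly luciferase reporters were seeded at 2,500 per well in Opti-MEM and cultured for 24 h. They were then treated with compounds at up to 57.5 uM final for 24 h at 37 degrees C before Dual-Glo luminescence readout.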
# Numbers stand for hits; – = inactive; ? = inconclusive; · = not tested or not shown. Calls follow the shape of the dose curve; as a rule, active = well fitted curve in the direction sought with a large enough effect; inconclusive = small, poorly fitted or top-dose-only effect, or another doubt; inactive = no such curve, though single readings can be large; an effect the other way counts as inactive or inconclusive.
SMILES,p53null 32C kill,p53null 39C kill,HTT prom inh,HTT-AS act
COc1ccc(NC(=O)c2noc3c2CSc2ccccc2-3)cc1Cl,–,–,–,–
CC(=O)NC(C)c1ccc(Oc2ccc(OC(C)C)cc2)cc1 (stereo unspecified),·,·,–,–
COc1ccc(CCNC(=O)c2c(C)nn(-c3ccc(F)cc3)c2-n2cccc2)cc1OC,–,–,20µM,–
CC(C)NC(=O)c1cc2c(s1)CCCC2,?,10µM,·,·
COc1ccc(-c2nc(CSCC(=O)N3CCN(c4ccccc4)CC3)c(C)o2)cc1,–,–,?,–
CCCCN(C)C(=O)CSc1c2c(nc3ccc(Cl)cc13)CCCC2,–,–,–,–
COC(=O)c1c(SCC(=O)Nc2cc(C)cc(C)c2)[nH]c2ccccc2c1=O,?,?,–,–
O=C(NCCc1nc2ccccc2n1CCOc1ccc(Cl)cc1)C1CCCCC1,–,13µM,·,·
Nc1nc(Nc2ccc(S(N)(=O)=O)cc2)nn1C(=O)c1c(F)cccc1F,·,·,?,–
Cc1cccc(-c2noc(-c3ccc(N4CCCC4)c([N+](=O)[O-])c3)n2)c1,–,–,?,–
CCc1cccc(C)c1NC(=O)Cn1nc(C)n2cccc2c1=O,–,13µM,–,–
CC(=O)c1ccc(NC(=O)c2nc3ccccc3n(C)c2=O)cc1,2µM,–,–,?
O=C(CCCl)NCc1ccccc1,·,·,–,–
O=C(Nc1cc(Cl)cc(Cl)c1)c1ccc(F)c(S(=O)(=O)NC2CCCCC2)c1,?,20µM,?,–
c1ccc(CNc2nc(N3CCOc4ccccc43)nc3c2CCCC3)cc1,·,·,–,–
CCc1ccc(NC(=O)c2ccc3c(O)c(S(=O)(=O)c4ccccc4)c(=O)[nH]c3c2)cc1,13µM,?,–,–
CC(C)CCNC(=O)C1CCN(C(=O)c2cc3sccc3n2Cc2ccc(Cl)cc2)CC1,–,–,25µM,–
COc1cc(-c2nn(C3CCC(N4CCN(C(C)=O)CC4)CC3)c3ncnc(N)c23)ccc1NC(=O)c1cc2ccccc2n1C (stereo unspecified),·,·,–,–
Cc1cccc(C=NNc2cc(N3CCOCC3)nc(OCCc3ccccn3)n2)c1,·,·,?,–
O=C(Nc1ccc2nc(SCC(=O)N3CCCC3)sc2c1)c1cccc(Cl)c1,–,?,–,–
CN(Cc1ccccc1)C(=O)CSc1c2c(nc3ccc(Cl)cc13)CCCC2,?,13µM,?,–
CCN(CC)CCNC(=O)c1ccc2nc(-c3ccccc3)c(-c3ccc(CN4CCC(n5c(=O)[nH]c6ccccc65)CC4)cc3)nc2c1,·,·,?,–
CC(=O)c1cccc(NC(=O)c2noc3c2CSc2ccccc2-3)c1,–,–,–,1.4µM
Cc1nn(Cc2ccc(Cl)cc2Cl)c(C)c1NC(=O)CCl,–,13µM,·,·
CC(=O)c1ccc(NC(=O)c2nc3ccccc3nc2N2CCCCC2)cc1,–,–,–,–
SMILES,p53null 32C kill,p53null 39C kill,HTT prom inh,HTT-AS act
CCOC(=O)CSc1nc2ccc(NC(=O)c3ccc(Cl)cc3)cc2s1,?,–,–,–
O=C(Nc1ccc(F)c(F)c1)c1cc(S(=O)(=O)NC2CCCCCC2)ccc1F,–,–,25µM,–
COC(=O)c1c(C)oc2ccc(N(C(=O)c3ccncc3)S(=O)(=O)c3cc(C)ccc3C)cc12,–,–,28µM,–
CCOC(=O)CSc1nc2ccc(NC(=O)c3ccc(C)cc3)cc2s1,10µM,?,–,–
Cc1cccc2c1-c1sc(C(=O)Nc3ccccc3C(N)=O)cc1CO2,16µM,?,–,?
Cc1cccc(-n2nnnc2S(C)(=O)=O)c1,14µM,–,?,–
COc1ccc(-c2nc(CSCC(=O)N3CCN(c4ccc(F)cc4)CC3)c(C)o2)cc1,–,–,13µM,–
NC1(C(=O)N[C@@H](CCO)c2ccc(Cl)cc2)CCN(c2ncnc3[nH]ccc23)CC1,·,·,?,–
COC(=O)c1c(SCC(=O)Nc2ccccc2C(F)(F)F)[nH]c2ccc(Cl)cc2c1=O,–,6.3µM,–,–
O=C(O)c1ccc2nc(-c3cc4cccc(O)c4oc3=O)[nH]c2c1,10µM,?,?,–
CC1=C(C(=O)O)N2C(=O)[C@@H](NC(=O)[C@H](N)C3=CCC=CC3)[C@H]2SC1,·,·,–,–
